According to PubChem BioAssay AID777 (Sanford-Burnham Center for Chemical Genomics, 2007):
In all, about 96,000 compounds went through this assay and about 19,000 (20%) were called active.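 The calls were made as follows: active = blocking of liver enzyme CYP2C9 beyond about 50% at 5 µM (limit read from the data); inactive = the rest.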 A selection follows.

Target: Cytochrome P450 2C9 (Homo sapiens) (UniProt P11712)
Test: blockers of cytochrome P450 2C9 activity – biochemical, luminescence, ADME assay, primary screen (AID 777)
Details: CYP2C9 Supersomes, luciferin-H conversion, at 5 µM, active compounds read high

Sequence of Cytochrome P450 2C9 (Homo sapiens) (P11712 whole entry, looked up): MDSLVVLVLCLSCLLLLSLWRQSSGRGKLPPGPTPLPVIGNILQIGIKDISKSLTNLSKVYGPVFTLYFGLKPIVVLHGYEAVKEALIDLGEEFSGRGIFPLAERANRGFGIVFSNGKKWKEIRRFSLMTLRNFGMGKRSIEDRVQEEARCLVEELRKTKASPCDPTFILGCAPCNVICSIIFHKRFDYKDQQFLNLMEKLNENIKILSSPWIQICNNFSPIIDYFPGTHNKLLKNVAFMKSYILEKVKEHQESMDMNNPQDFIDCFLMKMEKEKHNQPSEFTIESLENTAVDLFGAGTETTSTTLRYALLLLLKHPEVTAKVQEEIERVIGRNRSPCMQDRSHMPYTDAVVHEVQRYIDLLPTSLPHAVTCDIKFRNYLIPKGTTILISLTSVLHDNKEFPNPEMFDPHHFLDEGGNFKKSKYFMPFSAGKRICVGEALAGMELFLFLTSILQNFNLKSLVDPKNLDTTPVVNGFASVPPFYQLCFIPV

| Structure (SMILES) | inhibition |
| --- | --- |
| CCOc1ccc(CCNC(=O)C2CCN(c3ccc(N4CCOCC4)nn3)CC2)cc1OCC | 14% (inactive) |
| CCOCC(=O)Nc1cc(OC)c(Cl)cc1OC | 13.3% (inactive) |
| C=C(C)COc1ccc(-c2n[nH]c(C)c2-c2ccccc2OC)c(O)c1 | 54.9% (active) |
| COc1ccccc1N1CCN(C(=O)CN(Cc2ccc(Cl)cc2)S(C)(=O)=O)CC1 | 41.4% (inactive) |
| Cc1ccc(NC(=O)Cn2nc(C)c3ccccc3c2=O)c(C)c1 | -59.3% (inactive) |
| COC(=O)c1cc(Cl)c(NC(=O)c2ccco2)cc1OC | -135% (inactive) |
| COc1cc(OC)cc(C(=O)Nc2ncc3c(n2)CC(C)(C)CC3=O)c1 | -12.1% (inactive) |
| CCOc1ccccc1C(=O)NCc1ccco1 | -0.6% (inactive) |
| COc1ccc(Cn2c(C)c(C)c(C#N)c2NC(=O)Nc2ccc(F)cc2)cc1 | 13.6% (inactive) |
| COc1ccc(-n2c(SCC(=O)OC(C)C)nnc2-c2ccccn2)cc1 | -13.5% (inactive) |
| COC(=O)c1ccccc1NC(=O)c1ccccc1NS(C)(=O)=O | 80.6% (active) |
| O=S(=O)(O)c1nc2ccccc2n1Cc1ccc(Cl)cc1 | 43.6% (inactive) |
| COc1ccc(-c2c3c(=O)n(C)c(=O)n(C)c3cn2NC(C)=O)cc1 | 1.5% (inactive) |
| CCCOC(=O)c1[nH]c2c(c1C)C(=O)CC(c1cc(OC)c(OC)c(OC)c1)C2 (stereo not drawn) | 66.2% (active) |
| COc1ccc(C(=O)Nc2nc(-c3ccc(S(=O)(=O)N4CCOCC4)cc3)cs2)cc1 | 62.5% (active) |
| O=C(Cn1cc2c(n1)CCCCC2)NCCN1CCOCC1 | -11.3% (inactive) |
| COC(=O)Cn1nc(-c2ccccc2)c2cc(Cl)ccc21 | 25.2% (inactive) |
| O=C(CN1C(=O)NC2(CCCCC2)C1=O)NCCC1=CCCCC1 | -1.7% (inactive) |
| CCOc1ccc(C(=O)NCCCN2CCCC2=O)cc1 | 12.3% (inactive) |
| COc1cccc(-c2nc(S(=O)(=O)c3ccccc3)c(N3CCOCC3)o2)c1 | 27.5% (inactive) |
| COc1c(C)cccc1C(=O)Nc1cc(Cl)ccc1N1CCOCC1 | 26.5% (inactive) |

| Structure (SMILES) | inhibition |
| --- | --- |
| CC1=NC2(CCCc3c2no[n+]3[O-])N(O)C1(C)C (stereo not drawn) | 11.5% (inactive) |
| Cc1nc(SC(C)C)[nH]c(=O)c1Cc1ccccc1 | 26% (inactive) |
| CN(C)c1ccc(CNC2C3CC4CC(C3)CC2C4)cc1 (stereo not drawn) | 4.8% (inactive) |
| CCOC(=O)N1CCC(NC(=O)Cn2cc3c(n2)CCCCC3)CC1 | -10.8% (inactive) |
| COc1cc(N=Cc2c(O)[nH]c3ccccc23)cc(OC)c1OC | 66% (active) |
| CC1CC(C)CN(S(=O)(=O)c2cccc(C(=O)N3C(=O)c4cccc(N)c4C3=O)c2)C1 (stereo not drawn) | 13.8% (inactive) |
| Cc1ccc(S(=O)(=O)Nc2nc(C)cc(-n3nc(C)cc3C)n2)cc1 | 29.1% (inactive) |
| CC(C)c1nc2ccc(C(=O)O)cc2[nH]1 | 5.8% (inactive) |
| O=C(Cc1c(O)c2ccccc2[nH]c1=O)NCc1ccccc1 | 9.8% (inactive) |
| COc1cc(SC)ccc1C(=O)NCCOc1ccccc1Cl | 28.9% (inactive) |
| CCC(=O)c1ccc(OCC(O)CN2C(=O)NC(C)(C)C2=O)cc1 (stereo not drawn) | 0.4% (inactive) |
| Cc1cc(C(=O)OCC(=O)c2c(N)n(C)c(=O)n(C)c2=O)c(C)o1 | 15.9% (inactive) |
| CCOC(=O)C1CCN(Cc2coc3ccc(Cl)cc3c2=O)CC1 | -49.2% (inactive) |
| CSCCC1NC2(C(=O)Nc3ccc(Cl)cc32)[C@@H]2C(=O)N(C3CCCC3)C(=O)[C@H]12 (stereo partly drawn) | 76.1% (active) |
| CCN(CC)C(=O)CSc1nnc(C2CCCCC2)o1 | 5.7% (inactive) |
| COC(=O)C(C(=O)Nc1cccc(C)n1)C1CCCCCC1 (stereo not drawn) | 33.3% (inactive) |
| CCOc1ccc(C(CC(=O)O)NC(=O)COc2ccccc2)cc1 (stereo not drawn) | 5.2% (inactive) |
| C[N+]1(CCNC(=O)/C=N/O)CCCCC1 | 5.6% (inactive) |
| COc1ccccc1NC(=O)[C@H](COCc1ccccc1)NC(=O)OC(C)(C)C | 51.7% (active) |
| Cc1cc(OC(=O)c2ccc(Cl)cc2)cc(=O)n1C | 32% (inactive) |
| COc1ccc([N+](=O)[O-])cc1C1NN=C(c2cccc3ccccc23)S1 (stereo not drawn) | -70.8% (inactive) |

| Structure (SMILES) | inhibition |
| --- | --- |
| O=C(CCN1C(=O)c2ccccc2C1=O)NCCN1CCOCC1 | -18.8% (inactive) |
| Cc1cc2c(c(=O)n1Cc1ccco1)C(c1ccccc1)C(C#N)=C(N)O2 (stereo not drawn) | 1.2% (inactive) |
| Cc1ccc2nc3n(c(=O)c2c1)CCC3 | 21% (inactive) |
| CCCCNC(=O)c1onc(CSc2cccc(OC)c2)c1C(=O)O | 82.5% (active) |
| CN(C)/C=C(\C#N)C(=O)c1cccnc1Oc1cccc(F)c1 | 12.2% (inactive) |
| CC1CCCN(C(=O)Cn2c(=O)oc3ccccc32)C1 (stereo not drawn) | 7.8% (inactive) |
| Cc1ccc(S(=O)(=O)NCCN2CCOCC2)cc1C | 21.9% (inactive) |
| Cc1nn(C)c(Oc2ccccc2)c1[N+](=O)[O-] | 29.1% (inactive) |
| CCCC(=O)C1CCN(Cc2ccccc2)CC1 | -8.7% (inactive) |
| Cc1ccc(SCC(=O)c2cc(C)c(OC(=S)N(C)C)c(C)c2)cc1 | 58.6% (active) |
| Cc1ccccc1-n1nnc2c(=O)oc3ccccc3c21 | 5.8% (inactive) |
| COC(=O)Nc1ccc(S(=O)(=O)N(C)CC(F)(F)C(F)F)cc1 | 59.2% (active) |
| Cn1c(=O)c(=O)n(C)c2cc(S(=O)(=O)NCCc3ccccc3)ccc21 | 23.4% (inactive) |
| CCC(=O)Nc1cccc(NC(=O)CSc2nnnn2C2CCCC2)c1 | 16.4% (inactive) |
| CCn1c(SCCC(C)C)nnc1-c1c[nH]c2ccccc12 | 1.7% (inactive) |
| CCOC(=O)c1c(NC(=O)c2ccc(Br)o2)sc2c1CCCC2 | 10.2% (inactive) |
| CCCN(CCC)C(=O)C1c2ccccc2Oc2ccccc21 | 53.1% (active) |
| Cc1ccc(CNC(=O)CCNC(=O)Cn2ccc3ccccc3c2=O)cc1 | -18.8% (inactive) |
| COC(=O)c1[nH]c2ccccc2c1NS(=O)(=O)c1ccc(OC)cc1OC | 74.8% (active) |
| Cc1ccc(NC(=S)N/N=C2/CCCc3c(C)cc(C)cc32)cc1 | 59.7% (active) |
| O=C(CN1CCOCC1)Nc1ccc(NC(=O)CN2CCOCC2)c(Cl)c1 | -1.8% (inactive) |
